The source of these data is PubChem BioAssay (NCI).

Each structure is given as a SMILES string. About 79,000 compounds went through this panel and 15% of them were active in at least one assay; those are over-represented in the sample as a whole. Unmarked numbers belong to inactive results. The source made the active and inactive calls. Cut-off read from the data, not from the text of the source: active = growth inhibition above about 70%; inactive = the rest.

Assay [1] can be described thus: NCI Yeast Anticancer Drug Screen. Data for the rad50 strain (AID 155).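 Note: 0% = growth of vehicle-only cultures of the same strain.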 Conditions: S. cerevisiae rad50 strain growth inhibition, hits give high values. The method, boiled down:
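Cells are treated with compound, grown, and their growth is then scored against vehicle-only cultures of the same repair-deficient yeast strain.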

Assay [2] in a line: NCI Yeast Anticancer Drug Screen. Data for the mec2-1 strain (AID 157). Conditions: S. cerevisiae mec2-1 strain, hits give high values. The method, boiled down:
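Vehicle-treated cultures served as reference for growth inhibition of compound-exposed mec2-1 yeast.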

Assay [3] is described as follows: NCI Yeast Anticancer Drug Screen. Data for the sgs1 mgt1 strain (AID 161).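 Note: 0% = growth of cultures given vehicle only.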 To be noted: S. cerevisiae sgs1 mgt1 strain, hits give high values. The method, boiled down: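 Inhibition of yeast growth, normalised to vehicle-treated controls, is reported for a strain bearing genetic alterations in DNA damage repair.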
Assay [4] can be described thus: NCI Yeast Anticancer Drug Screen. Data for the cln2 rad14 strain (AID 165).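 Note: 0% = growth equal to vehicle treated cultures.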 Conditions: S. cerevisiae cln2 rad14 strain, hits give high values. The gist of the method: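 Each compound was tested on cln2 rad14 yeast. Inhibition of growth was calculated against vehicle-exposed controls.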
Assay [5] in a line: NCI Yeast Anticancer Drug Screen. Data for the bub3 strain (AID 167). To be noted: S. cerevisiae bub3 mutant strain, hits give high values. The method, boiled down:
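Part of a panel of yeast mutants defective in DNA damage repair or cell cycle regulation. Each strain is grown with compound, and inhibition is calculated relative to solvent-treated cultures.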

Assay [6] is described as follows: NCI Yeast Anticancer Drug Screen. Data for the mlh1 rad18 strain (AID 175). Conditions: S. cerevisiae mlh1 rad18 strain growth inhibition, hits give high values. The gist of the method:
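Vehicle-treated cultures served as the reference for growth inhibition in a yeast strain carrying DNA damage repair alterations exposed to each compound.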

Setting [7] is: at 5.0 µM (retest, dose inferred, filed as 0.5).
Where [8] appears, read: at 50.0 µM (retest, dose inferred, filed as 5.0).

On to `S=c1[nH]nc(Nc2ccccc2Cl)s1`, for which the growth inhibition was 17% in assay [1] (setting [7]); 3% in assay [1] (setting [8]); 57.5% in assay [1] (at 50.0 µM); -21% in assay [2] (setting [7]); -8% in assay [2] (setting [8]); 32.4% in assay [2] (at 50.0 µM). Further, the growth inhibition in assay [3] (setting [7]) is -4%; in assay [3] (setting [8]), 15%; in assay [3] (at 50.0 µM) it was 79.8% (active); in assay [4] (setting [7]) it was 23%; in assay [4] (setting [8]) it was 22%; in assay [4] (at 50.0 µM) it was 43.2%. Further, the growth inhibition in assay [5] (setting [7]) is 1%; in assay [5] (setting [8]), 19%; in assay [5] (at 50.0 µM), 57%; in assay [6] (setting [7]), -7%; in assay [6] (setting [8]), -8%; in assay [6] (at 50.0 µM) it was 47.9%.
As for `O=C(O)c1ccc(C(=O)c2ccccc2C(=O)O)cc1`, the growth inhibition is -3% in assay [1] (setting [7]); -4% in assay [1] (setting [8]); 99.3% (active) in assay [1] (at 50.0 µM); -5% in assay [2] (setting [7]); -2% in assay [2] (setting [8]); 99.7% (active) in assay [2] (at 50.0 µM). In addition, the growth inhibition in assay [3] (setting [7]) is -1%; in assay [3] (setting [8]), -1%; in assay [3] (at 50.0 µM), 99.4% (active); in assay [4] (setting [7]) it was -2%; in assay [4] (setting [8]) it was -7%; in assay [4] (at 50.0 µM), 98.5% (active). The growth inhibition is 0% in assay [5] (setting [7]); -1% in assay [5] (setting [8]); 99.7% (active) in assay [5] (at 50.0 µM); 1% in assay [6] (setting [7]); 0% in assay [6] (setting [8]); 99.3% (active) in assay [6] (at 50.0 µM).
On to `CC1(C)CC[C@]2(C(=O)O)CC[C@]3(C)C(=CC[C@@H]4[C@@]5(C)C[C@H](O)[C@H](O)[C@@](C)(C(=O)O)[C@@H]5CC[C@]43C)[C@@H]2C1`, for which the growth inhibition in assay [1] (setting [7]) was 100% (active); in assay [1] (setting [8]), 99% (active); in assay [1] (at 50.0 µM), 91.2% (active); in assay [2] (setting [7]), 100% (active); in assay [2] (setting [8]), 100% (active); in assay [2] (at 50.0 µM), 94.1% (active). Moreover, the growth inhibition in assay [3] (setting [7]) is 99% (active); in assay [3] (setting [8]) it was 99% (active); in assay [3] (at 50.0 µM) it was 92.7% (active); in assay [4] (setting [7]) it was 99% (active); in assay [4] (setting [8]), 99% (active); in assay [4] (at 50.0 µM) it was 92% (active). Further, the growth inhibition in assay [5] (setting [7]) was 99% (active); in assay [5] (setting [8]), 99% (active); in assay [5] (at 50.0 µM), 92% (active); in assay [6] (setting [7]), 100% (active); in assay [6] (setting [8]), 100% (active); in assay [6] (at 50.0 µM), 88.7% (active).
As to `CCc1cccc(C(C)C)c1N1C(=O)C(=O)C(c2nc3ccccc3s2)C(=O)C1=O`, the growth inhibition is 65% in assay [1] (setting [7]); 65% in assay [1] (setting [8]); 85.2% (active) in assay [1] (at 50.0 µM); 23% in assay [2] (setting [7]); 23% in assay [2] (setting [8]); 87.3% (active) in assay [2] (at 50.0 µM). Also, the growth inhibition was 71% (active) in assay [3] (setting [7]); 71% (active) in assay [3] (setting [8]); 83.8% (active) in assay [3] (at 50.0 µM); 51% in assay [4] (setting [7]); 51% in assay [4] (setting [8]); 85% (active) in assay [4] (at 50.0 µM). Also, the growth inhibition in assay [5] (setting [7]) was 34%; in assay [5] (setting [8]) it was 34%; in assay [5] (at 50.0 µM) it was 86% (active); in assay [6] (setting [7]), 36%; in assay [6] (setting [8]), 36%; in assay [6] (at 50.0 µM) it was 88.2% (active).
On to `O=C1CC(c2ccccc2)NN1` (configuration not stated), for which the growth inhibition in assay [1] (setting [7]) is -108%; in assay [1] (setting [8]) it was 92% (active); in assay [1] (at 50.0 µM) it was 90.9% (active); in assay [2] (setting [7]), -42%; in assay [2] (setting [8]) it was 94% (active); in assay [2] (at 50.0 µM) it was 90.5% (active). Also, the growth inhibition was -51% in assay [3] (setting [7]); 89% (active) in assay [3] (setting [8]); 69.8% in assay [3] (at 50.0 µM); -62% in assay [4] (setting [7]); 93% (active) in assay [4] (setting [8]); 87.8% (active) in assay [4] (at 50.0 µM). Further, the growth inhibition is -71% in assay [5] (setting [7]); 87% (active) in assay [5] (setting [8]); 88.2% (active) in assay [5] (at 50.0 µM); -114% in assay [6] (setting [7]); 93% (active) in assay [6] (setting [8]); 86.5% (active) in assay [6] (at 50.0 µM).
`CCCCOC(=O)c1ccc(S(=O)(=O)c2ccc(C(=O)OCCCC)cc2)cc1`: the growth inhibition in assay [1] (setting [7]) was 3%; in assay [1] (setting [8]) it was -6%; in assay [1] (at 50.0 µM), 1.7%; in assay [2] (setting [7]), 3%; in assay [2] (setting [8]), -3%; in assay [2] (at 50.0 µM), 28.4%. For the same molecule, the growth inhibition is 5% in assay [3] (setting [7]); -18% in assay [3] (setting [8]); 10% in assay [3] (at 50.0 µM); 5% in assay [4] (setting [7]); -11% in assay [4] (setting [8]); -13.1% in assay [4] (at 50.0 µM). Besides, the growth inhibition in assay [5] (setting [7]) was 4%; in assay [5] (setting [8]), -1%; in assay [5] (at 50.0 µM) it was 77.7% (active); in assay [6] (setting [7]) it was 2%; in assay [6] (setting [8]) it was -3%; in assay [6] (at 50.0 µM) it was 11.1%.
As for `CCOC(=O)C(=N\Nc1ccccc1C)/C(C)=N\NC(N)=S`, the growth inhibition in assay [1] (setting [7]) was -9%; in assay [1] (setting [8]) it was 37%; in assay [1] (at 50.0 µM) it was 73.5% (active); in assay [2] (setting [7]) it was 7%; in assay [2] (setting [8]), 55%; in assay [2] (at 50.0 µM), 48.5%. The growth inhibition in assay [3] (setting [7]) is 15%; in assay [3] (setting [8]), 71% (active); in assay [3] (at 50.0 µM) it was 75.2% (active); in assay [4] (setting [7]), -13%; in assay [4] (setting [8]) it was 20%; in assay [4] (at 50.0 µM), 81.1% (active). The growth inhibition in assay [5] (setting [7]) was 5%; in assay [5] (setting [8]) it was 30%; in assay [5] (at 50.0 µM) it was 73.6% (active); in assay [6] (setting [7]), 18%; in assay [6] (setting [8]) it was 68%; in assay [6] (at 50.0 µM) it was 80.3% (active).
As to `CN(C)CCCCCNc1c2ccccc2nc2cccc([N+](=O)[O-])c12`, the growth inhibition in assay [1] (setting [7]) was 73% (active); in assay [1] (setting [8]) it was 95% (active); in assay [1] (at 50.0 µM), 90% (active); in assay [2] (setting [7]) it was 52%; in assay [2] (setting [8]), 97% (active); in assay [2] (at 50.0 µM), 91.2% (active). The growth inhibition in assay [3] (setting [7]) was 29%; in assay [3] (setting [8]) it was 33%; in assay [3] (at 50.0 µM), 89.2% (active); in assay [4] (setting [7]), 37%; in assay [4] (setting [8]) it was 62%; in assay [4] (at 50.0 µM), 92.3% (active). Also, the growth inhibition in assay [5] (setting [7]) is 23%; in assay [5] (setting [8]), 47%; in assay [5] (at 50.0 µM), 89% (active); in assay [6] (setting [7]) it was 78% (active); in assay [6] (setting [8]), 96% (active); in assay [6] (at 50.0 µM), 87.7% (active).
For `CC1CCCCC12C(C#N)(C#N)C2(C#N)C#N` (configuration not stated), the growth inhibition in assay [1] (setting [7]) was 22%; in assay [1] (setting [8]), 90% (active); in assay [1] (at 50.0 µM) it was 99.2% (active); in assay [2] (setting [7]), 30%; in assay [2] (setting [8]), 97% (active); in assay [2] (at 50.0 µM) it was 99.3% (active). The growth inhibition is 33% in assay [3] (setting [7]); 97% (active) in assay [3] (setting [8]); 99.5% (active) in assay [3] (at 50.0 µM); 8% in assay [4] (setting [7]); 89% (active) in assay [4] (setting [8]); 99.2% (active) in assay [4] (at 50.0 µM). For the same molecule, the growth inhibition is 43% in assay [5] (setting [7]); 97% (active) in assay [5] (setting [8]); 99.4% (active) in assay [5] (at 50.0 µM); 41% in assay [6] (setting [7]); 98% (active) in assay [6] (setting [8]); 99.3% (active) in assay [6] (at 50.0 µM).
